Source: the supplement of paper PMC10849652
The full data set covers some 8,800 targets. This sample favours those with a hit. About 0.5% of all pairs of compound and target were hits.

Key:
Test in all cases: log2 fold change, soluble protein after heating vs DMSO (PISA); higher = thermal stabilisation; K562 lysate, 10 uM; active = over 0.2 and 3.5 SD of the protein, either way, in both replicates (recomputed)
alvocidib = compound: CN1CC[C@H](c2c(O)cc(O)c3c(=O)cc(-c4ccccc4Cl)oc23)[C@H](O)C1 [alvocidib]
Procedure, shortened: (§1)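 The values are log-two fold changes in thermal stability compared with solvent controls and come from duplicates. They were obtained by TMTpro 16plex LC-MS/MS, with channel sums equalised, on the supernatant after 21,000xg for 90 min. That supernatant came from crude K562 extract at 1 mg/mL protein treated with 10 μM compound for 30 min, heated for 3 min across 48°C-58°C, pooled and brought to 0.5% NP-40 at 4°C.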

Tubastatin A = compound: CN1CCc2c(c3ccccc3n2Cc2ccc(C(=O)NO)cc2)C1 [Tubastatin A]
Procedure, shortened: as §1

[1] = compound: CNC(=O)C1=CC=CC=C1NC2=NC(=NC=C2Cl)NC3=C(C=C(C=C3)N4CCOCC4)OC
Procedure, shortened: as §1

defactinib = compound: CNC(=O)c1ccc(Nc2ncc(C(F)(F)F)c(NCc3nccnc3N(C)S(C)(=O)=O)n2)cc1 [defactinib]
Procedure, shortened: as §1

[2] = compound: CNc1nc(-c2ccc3c(N)n[nH]c3c2)cc(N2C[C@@H](C(=O)NC3CCCCC3)CC[C@H]2C)n1
Procedure, shortened: as §1

encorafenib = compound: COC(=O)N[C@@H](C)CNc1nccc(-c2cn(C(C)C)nc2-c2cc(Cl)cc(NS(C)(=O)=O)c2F)n1 [encorafenib]
Procedure, shortened: as §1

[3] = compound: COC(=O)[C@H](CCSC)NC(=O)C1=C(C=C(C=C1)NC[C@H](CS)N)C2=CC=CC=C2
Procedure, shortened: as §1

alisertib = compound: COc1cc(Nc2ncc3c(n2)-c2ccc(Cl)cc2C(c2c(F)cccc2OC)=NC3)ccc1C(=O)O [alisertib]
Procedure, shortened: as §1

[4] = compound: COc1cc2nc(-c3cc(F)ccc3O)nc(N[C@@H]3CNC[C@H]3C(C)(C)O)c2cc1OC
Procedure, shortened: as §1

gefitinib = compound: COc1cc2ncnc(Nc3ccc(F)c(Cl)c3)c2cc1OCCCN1CCOCC1 [gefitinib]
Procedure, shortened: as §1

Measured: log2 fold change

CKAP5 (UniProt Q14008)
inactive: alvocidib 0.008 | Tubastatin A -0.076 | [1] 0.019 | defactinib 0.008 | [2] 0.003 | encorafenib 0.013 | [3] 0.074 | alisertib 0.012 | [4] 0.007 | gefitinib -0.005

CLUH (UniProt O75153)
UniProt O75153, sequence (O75153 whole entry, looked up): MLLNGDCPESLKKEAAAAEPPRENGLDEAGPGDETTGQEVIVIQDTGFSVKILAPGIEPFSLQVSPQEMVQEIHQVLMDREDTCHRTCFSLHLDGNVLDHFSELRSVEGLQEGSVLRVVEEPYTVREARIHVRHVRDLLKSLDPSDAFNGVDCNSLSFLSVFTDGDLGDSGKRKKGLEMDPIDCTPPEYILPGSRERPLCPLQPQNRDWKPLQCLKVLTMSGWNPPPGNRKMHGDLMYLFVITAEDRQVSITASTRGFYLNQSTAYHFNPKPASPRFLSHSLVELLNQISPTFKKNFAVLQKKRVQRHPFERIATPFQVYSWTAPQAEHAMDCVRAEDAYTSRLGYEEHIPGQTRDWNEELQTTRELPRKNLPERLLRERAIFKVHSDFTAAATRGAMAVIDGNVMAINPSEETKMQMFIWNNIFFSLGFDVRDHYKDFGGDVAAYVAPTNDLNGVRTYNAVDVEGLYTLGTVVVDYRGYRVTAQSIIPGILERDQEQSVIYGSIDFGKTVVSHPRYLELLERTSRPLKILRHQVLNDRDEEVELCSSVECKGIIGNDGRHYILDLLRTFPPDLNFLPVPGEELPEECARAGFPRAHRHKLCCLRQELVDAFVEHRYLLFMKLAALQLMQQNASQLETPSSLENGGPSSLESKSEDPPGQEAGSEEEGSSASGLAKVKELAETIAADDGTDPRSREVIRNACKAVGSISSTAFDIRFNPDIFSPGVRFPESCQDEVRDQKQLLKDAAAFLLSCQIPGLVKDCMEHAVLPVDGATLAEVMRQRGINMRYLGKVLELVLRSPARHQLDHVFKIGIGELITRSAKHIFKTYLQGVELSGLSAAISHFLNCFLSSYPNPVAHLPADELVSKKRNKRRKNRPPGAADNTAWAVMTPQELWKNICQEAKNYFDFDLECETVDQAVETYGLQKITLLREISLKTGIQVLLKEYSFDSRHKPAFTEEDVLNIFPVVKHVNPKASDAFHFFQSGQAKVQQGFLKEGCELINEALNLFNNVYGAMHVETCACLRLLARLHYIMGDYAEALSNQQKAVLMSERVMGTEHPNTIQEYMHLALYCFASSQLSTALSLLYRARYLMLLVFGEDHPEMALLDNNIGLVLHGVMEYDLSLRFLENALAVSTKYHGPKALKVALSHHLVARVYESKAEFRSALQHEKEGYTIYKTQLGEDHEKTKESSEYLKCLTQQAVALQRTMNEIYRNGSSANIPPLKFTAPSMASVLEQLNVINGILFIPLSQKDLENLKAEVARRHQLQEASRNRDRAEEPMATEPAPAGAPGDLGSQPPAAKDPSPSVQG
inactive: alvocidib -0.022 | Tubastatin A -0.076 | [1] -0.076 | defactinib 0.002 | [2] -0.029 | encorafenib 0.007 | [3] 0.058 | alisertib -0.014 | [4] -0.014 | gefitinib 0.017

DENND1B (UniProt Q6P3S1)
UniProt Q6P3S1, sequence (Q6P3S1 whole entry, looked up): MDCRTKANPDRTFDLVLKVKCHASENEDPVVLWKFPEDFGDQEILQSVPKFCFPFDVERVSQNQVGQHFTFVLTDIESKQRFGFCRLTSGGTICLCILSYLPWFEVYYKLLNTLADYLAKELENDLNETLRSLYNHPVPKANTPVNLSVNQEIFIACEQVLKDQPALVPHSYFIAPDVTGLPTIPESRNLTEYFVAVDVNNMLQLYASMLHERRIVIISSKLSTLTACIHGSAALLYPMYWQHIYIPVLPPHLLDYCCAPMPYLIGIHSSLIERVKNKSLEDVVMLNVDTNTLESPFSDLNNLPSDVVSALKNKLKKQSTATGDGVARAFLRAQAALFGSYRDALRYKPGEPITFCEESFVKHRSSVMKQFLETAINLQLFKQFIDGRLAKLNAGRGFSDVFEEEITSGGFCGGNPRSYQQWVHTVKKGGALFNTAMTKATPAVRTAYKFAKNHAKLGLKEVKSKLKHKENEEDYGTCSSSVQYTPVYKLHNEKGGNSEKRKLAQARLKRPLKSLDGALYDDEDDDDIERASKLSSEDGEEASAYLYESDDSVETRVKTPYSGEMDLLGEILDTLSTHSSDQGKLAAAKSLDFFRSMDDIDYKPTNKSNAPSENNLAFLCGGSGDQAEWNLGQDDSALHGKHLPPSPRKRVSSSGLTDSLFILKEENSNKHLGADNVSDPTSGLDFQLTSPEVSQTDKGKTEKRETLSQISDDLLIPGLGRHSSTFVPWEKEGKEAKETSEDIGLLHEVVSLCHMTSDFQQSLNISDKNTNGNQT
inactive: alvocidib 0.074 | Tubastatin A 0.152 | [1] -0.105 | defactinib 0.099 | [2] 0.023 | alisertib -0.146 | [4] -0.226 | gefitinib -0.102

CNTN4 (UniProt Q8IWV2)
inactive: alvocidib -0.148 | Tubastatin A 0.185 | [1] 0.021 | defactinib -0.104 | encorafenib -0.193 | [3] 0.124 | alisertib -0.074 | [4] 0.03 | gefitinib -0.022

CNOT4 isoform 9 (UniProt O95628)
inactive: alvocidib -0.351 | Tubastatin A 0.04 | [1] -0.087 | defactinib -0.085 | [2] -0.047 | encorafenib 0.037 | [3] 0.003 | [4] 0.002

DIAPH1 (UniProt H9KV28)
inactive: alvocidib -0.039 | Tubastatin A 0.032 | [1] 0.036 | defactinib 0.012 | encorafenib 0.054 | [3] 0.213 | alisertib -0.012 | [4] 0.026 | gefitinib -0.005

CHEK2 (UniProt O96017)
active: [1] 0.207
inactive: alvocidib 0.093 | Tubastatin A -0.007 | defactinib 0.022 | [2] -0.085 | encorafenib -0.022 | [3] 0.092 | alisertib 0 | [4] -0.052 | gefitinib 0.09

DAPK1 isoform 3 (UniProt P53355)
UniProt P53355, sequence (P53355 whole entry, looked up): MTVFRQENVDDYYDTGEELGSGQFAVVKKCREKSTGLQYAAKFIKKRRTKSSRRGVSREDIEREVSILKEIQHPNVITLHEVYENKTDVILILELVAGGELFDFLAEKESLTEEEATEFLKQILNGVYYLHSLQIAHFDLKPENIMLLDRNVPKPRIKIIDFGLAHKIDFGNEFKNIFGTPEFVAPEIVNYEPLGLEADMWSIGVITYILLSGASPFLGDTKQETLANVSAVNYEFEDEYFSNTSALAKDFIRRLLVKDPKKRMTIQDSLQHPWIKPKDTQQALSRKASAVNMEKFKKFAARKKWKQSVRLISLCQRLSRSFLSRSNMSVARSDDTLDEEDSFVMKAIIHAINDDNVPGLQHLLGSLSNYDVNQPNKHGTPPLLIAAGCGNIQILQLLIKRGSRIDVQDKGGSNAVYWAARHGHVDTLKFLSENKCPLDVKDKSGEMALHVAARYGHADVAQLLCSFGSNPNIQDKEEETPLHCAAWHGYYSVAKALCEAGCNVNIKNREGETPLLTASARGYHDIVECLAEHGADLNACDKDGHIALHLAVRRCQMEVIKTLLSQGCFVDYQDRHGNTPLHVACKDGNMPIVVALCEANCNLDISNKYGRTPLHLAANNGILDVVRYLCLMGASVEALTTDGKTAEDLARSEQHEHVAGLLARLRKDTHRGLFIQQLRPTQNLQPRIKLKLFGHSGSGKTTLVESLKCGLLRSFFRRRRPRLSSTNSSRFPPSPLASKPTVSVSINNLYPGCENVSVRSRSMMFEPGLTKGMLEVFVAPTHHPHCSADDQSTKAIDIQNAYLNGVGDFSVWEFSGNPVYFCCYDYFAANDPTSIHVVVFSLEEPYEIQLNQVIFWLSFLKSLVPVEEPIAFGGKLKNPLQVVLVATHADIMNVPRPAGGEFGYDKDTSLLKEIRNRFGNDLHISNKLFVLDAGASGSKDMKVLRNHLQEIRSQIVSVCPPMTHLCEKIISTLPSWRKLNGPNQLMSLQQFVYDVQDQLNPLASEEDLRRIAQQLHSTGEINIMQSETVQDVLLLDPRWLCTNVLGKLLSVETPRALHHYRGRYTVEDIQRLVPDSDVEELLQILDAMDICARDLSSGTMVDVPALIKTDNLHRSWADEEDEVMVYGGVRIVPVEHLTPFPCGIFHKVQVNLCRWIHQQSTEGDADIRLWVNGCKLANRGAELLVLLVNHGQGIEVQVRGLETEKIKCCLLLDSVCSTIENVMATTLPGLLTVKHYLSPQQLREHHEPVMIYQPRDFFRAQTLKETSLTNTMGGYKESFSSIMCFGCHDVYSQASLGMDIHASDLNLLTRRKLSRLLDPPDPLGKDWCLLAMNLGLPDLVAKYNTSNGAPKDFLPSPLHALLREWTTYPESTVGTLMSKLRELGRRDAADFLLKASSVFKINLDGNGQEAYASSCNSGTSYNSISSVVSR
inactive: alvocidib 0.085 | Tubastatin A 0.001 | [1] 0.322 | defactinib -0.109 | [2] 0.058 | alisertib 0.051 | [4] 0.063 | gefitinib 0.139

CIB1 (UniProt Q99828)
UniProt Q99828, sequence (Q99828 whole entry, looked up): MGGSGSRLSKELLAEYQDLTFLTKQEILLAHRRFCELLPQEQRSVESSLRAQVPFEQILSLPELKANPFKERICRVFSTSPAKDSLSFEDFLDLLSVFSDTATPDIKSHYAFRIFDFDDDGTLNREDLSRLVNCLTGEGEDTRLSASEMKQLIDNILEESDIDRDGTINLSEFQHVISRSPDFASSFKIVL
inactive: alvocidib -0.003 | Tubastatin A -0.037 | [1] 0.01 | defactinib 0.038 | [2] 0.041 | encorafenib -0.001 | [3] -0.215 | alisertib -0.031 | [4] 0.072 | gefitinib -0.124

CORO7 (UniProt P57737)
inactive: alvocidib 0.001 | Tubastatin A 0.011 | [1] -0.092 | defactinib 0.191 | [2] -0.05 | encorafenib -0.081 | [3] 0.061 | alisertib 0.259 | gefitinib -0.062

DOCK8 (UniProt Q8NF50)
inactive: alvocidib 0.019 | Tubastatin A -0.098 | [1] 0.007 | defactinib 0.001 | [2] -0.073 | encorafenib 0.003 | [3] 0.05 | alisertib -0.01 | [4] 0.014 | gefitinib 0.005

DERA (UniProt Q9Y315)
inactive: alvocidib 0.121 | Tubastatin A 0.018 | [1] 0.033 | defactinib -0.003 | [2] 0.085 | encorafenib -0.005 | [3] -0.053 | alisertib -0.059 | [4] -0.01 | gefitinib 0.087

DDB2 (UniProt Q92466)
inactive: alvocidib 0 | Tubastatin A 0.06 | [1] 0.041 | [2] 0.069 | encorafenib 0.079 | [3] -0.065 | alisertib 0.045 | [4] 0.055 | gefitinib -0.131
active: defactinib 0.262

DHRS11 (UniProt Q6UWP2)
UniProt Q6UWP2, sequence (Q6UWP2 whole entry, looked up): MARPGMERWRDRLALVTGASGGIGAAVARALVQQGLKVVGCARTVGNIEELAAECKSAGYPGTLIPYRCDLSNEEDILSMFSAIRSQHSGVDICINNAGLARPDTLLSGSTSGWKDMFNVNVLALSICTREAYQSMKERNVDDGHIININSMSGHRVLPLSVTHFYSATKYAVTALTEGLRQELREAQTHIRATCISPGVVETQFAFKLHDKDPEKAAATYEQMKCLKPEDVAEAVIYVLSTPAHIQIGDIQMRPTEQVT
inactive: alvocidib -0.001 | Tubastatin A -0.083 | [1] 0.055 | defactinib 0.021 | [2] 0.031 | encorafenib 0.024 | [3] 0.109 | alisertib -0.074 | [4] 0.031 | gefitinib -0.022

CUX1 isoform 2 (UniProt Q13948)
inactive: alvocidib -0.035 | Tubastatin A 0.016 | [1] 0.033 | defactinib 0.085 | [2] -0.028 | encorafenib 0.067 | [3] -0.022 | [4] 0.071

CSNK2A2 (UniProt P19784)
UniProt P19784, sequence (P19784 whole entry, looked up): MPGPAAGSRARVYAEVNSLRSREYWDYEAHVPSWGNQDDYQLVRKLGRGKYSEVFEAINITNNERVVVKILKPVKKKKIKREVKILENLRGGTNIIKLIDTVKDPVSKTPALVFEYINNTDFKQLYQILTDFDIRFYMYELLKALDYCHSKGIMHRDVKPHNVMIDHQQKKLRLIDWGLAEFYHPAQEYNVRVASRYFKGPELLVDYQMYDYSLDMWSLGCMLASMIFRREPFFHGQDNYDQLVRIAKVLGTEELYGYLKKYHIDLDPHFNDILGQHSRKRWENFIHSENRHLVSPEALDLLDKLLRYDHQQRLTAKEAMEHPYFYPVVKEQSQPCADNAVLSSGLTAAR
inactive: alvocidib 0.101 | Tubastatin A -0.059 | [1] 0.321 | defactinib 0.172 | [2] -0.022 | encorafenib -0.047 | [3] 0.012 | alisertib 0.078 | [4] 0.135 | gefitinib 0.004

CMTM3 (UniProt Q96MX0)
inactive: alvocidib -0.007 | Tubastatin A -0.231 | [1] 0.04 | defactinib -0.022 | [2] 0.061 | encorafenib -0.011 | [3] 0.064 | alisertib -0.099 | [4] -0.036 | gefitinib -0.123

CNST (UniProt Q6PJW8)
UniProt Q6PJW8, sequence (Q6PJW8 whole entry, looked up): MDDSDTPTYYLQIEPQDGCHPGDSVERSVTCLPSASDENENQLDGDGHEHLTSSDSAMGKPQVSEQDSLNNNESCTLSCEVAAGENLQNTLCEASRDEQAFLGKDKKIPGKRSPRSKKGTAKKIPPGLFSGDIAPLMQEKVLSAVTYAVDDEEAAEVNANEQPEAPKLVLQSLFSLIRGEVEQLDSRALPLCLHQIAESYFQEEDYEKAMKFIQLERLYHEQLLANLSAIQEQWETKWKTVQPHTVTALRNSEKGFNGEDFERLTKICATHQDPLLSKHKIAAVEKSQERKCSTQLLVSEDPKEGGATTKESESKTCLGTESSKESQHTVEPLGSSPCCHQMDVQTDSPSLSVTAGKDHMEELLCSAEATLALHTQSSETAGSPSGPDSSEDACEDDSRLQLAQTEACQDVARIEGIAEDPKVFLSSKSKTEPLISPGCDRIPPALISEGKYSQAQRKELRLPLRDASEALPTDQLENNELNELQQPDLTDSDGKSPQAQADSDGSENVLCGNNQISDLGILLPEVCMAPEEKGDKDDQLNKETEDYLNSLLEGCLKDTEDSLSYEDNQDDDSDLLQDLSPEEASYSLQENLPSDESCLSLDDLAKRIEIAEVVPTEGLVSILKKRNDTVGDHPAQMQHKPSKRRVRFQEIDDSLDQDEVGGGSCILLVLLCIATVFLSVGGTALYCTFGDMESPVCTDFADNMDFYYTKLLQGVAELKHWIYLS
inactive: alvocidib 0 | Tubastatin A -0.055 | [1] 0.043 | defactinib 0.041 | [2] -0.027 | encorafenib 0.03 | [3] -0.096 | alisertib -0.031 | [4] 0.024 | gefitinib 0.002
